The panel holds about 83,000 compounds, 20% with a hit somewhere; the sample as a whole holds those more often.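 96-well plates, one dose, 48 hours. Percent growth reported; active if below 10.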 Values without a mark were called inactive. Activity calls are given as the source filed them.
Legend:
Assay in all cases: NCI-60 one-dose screen, 48 h (100 = growth as untreated, 0 = no growth, -100 = all killed)
Settings in all cases: 10 µM
DU-145 prostate = tested on: DU-145 prostate
K-562 leukemia = tested on: K-562 leukemia
MALME-3M melanoma = tested on: MALME-3M melanoma
MDA-MB-231 breast = tested on: MDA-MB-231 breast
RXF 393 renal = tested on: RXF 393 renal
SF-268 CNS = tested on: SF-268 CNS
SF-295 CNS = tested on: SF-295 CNS
SF-539 CNS = tested on: SF-539 CNS
UACC-257 melanoma = tested on: UACC-257 melanoma
M14 melanoma = tested on: M14 melanoma

Compound	growth (DU-145 prostate)	growth (K-562 leukemia)	growth (MALME-3M melanoma)	growth (MDA-MB-231 breast)	growth (RXF 393 renal)	growth (SF-268 CNS)	growth (SF-295 CNS)	growth (SF-539 CNS)	growth (UACC-257 melanoma)	growth (M14 melanoma)
N#Cc1c(-c2ccc(F)cc2)nc(SCc2ccc([N+](=O)[O-])cc2)nc1N1CCOCC1	73.3%	76.9%	42.8%	47.1%	9.79% (active)	49.3%	41.5%	26.2%	54.2%	87.7%
Nc1nc2c(F)c(F)c(F)c(F)c2s1	114%	93.1%	103%	116%	109%	97.8%	96%	99%	104%	113%
O=C1NC(=NC2CCCCCC2)N/C1=C\c1ccc2ncoc2c1	31.1%	38.1%	66.4%	50.9%	-8.82% (active)	35%	47.5%	-2.22% (active)	48.7%	64.4%
COc1ccc(-c2ccc(/C=N/NC(=O)c3[nH]c4ccc(Br)cc4c3-c3ccccc3)o2)cc1	75.5%	10.5%	47%	52.6%	16.8%	37.9%	4.48% (active)	-14.1% (active)	63.2%	17%
COc1cc2c(cc1OC)CN(CCCCOc1cc(O)c3c(=O)cc(-c4ccccc4)oc3c1)CC2	80.3%	-6.81% (active)	-68.6% (active)	38.5%	29.8%	65.9%	26.2%	48.7%	5.33% (active)	-21% (active)
CS(=O)(=O)Nc1ccc(-c2ccc3c(c2)ncn3-c2ccc(NC(=O)Nc3ccc(Cl)c(C(F)(F)F)c3)cc2)cc1	-4.47% (active)	-26% (active)	-80.8% (active)	-84.6% (active)	-57.5% (active)	2.56% (active)	-77.5% (active)	-88.8% (active)	-57.2% (active)	-95.3% (active)
CN1CCN(c2ccc(C(=O)/C=C/c3ccc(C#N)cc3)cc2)CC1	82.1%	7.48% (active)	90.4%	65.8%	63.9%	107%	78.2%	56.3%	90.4%	79.6%
O=C(Nc1ccc(I)cc1)Nc1nc2ccc([N+](=O)[O-])cc2s1	-100% (active)	-82.8% (active)	-99.7% (active)	-100% (active)	-95.1% (active)	-83.7% (active)	-95.4% (active)	-99.7% (active)	-91% (active)	-100% (active)
O=c1oc2ccc(-c3ccc(F)cc3F)cc2c(=O)n1-c1ccc(F)cc1	14.5%	5.98% (active)	-21.2% (active)	-5.38% (active)	-10.4% (active)	2.76% (active)	-19.3% (active)	-3.51% (active)	15.5%	18.3%
CNCc1cccc2c1OCCCCCC[C@@](C)(O)CC1(CC1)S(=O)(=O)c1ccc(cc1)-c1cnc(N)c(n1)C(=O)N2	-84.5% (active)	-37.5% (active)	-75.2% (active)	-92.8% (active)	-94.2% (active)	-64.2% (active)	-100% (active)	-98.9% (active)	-75% (active)	-38.6% (active)
Cc1ccc(/C(N)=N/c2sc(-c3ccccc3)nc2-c2ccccc2)cc1	89%	28.5%	89.2%	82.5%	82.7%	79.2%	77.6%	79.7%	93.9%	79.6%
O=C(Nc1cccc(-c2cn(-c3ccc4oc(=O)ccc4c3)nn2)c1)Nc1cc(C(F)(F)F)cc(C(F)(F)F)c1	30.2%	9.1% (active)	29.8%	34.7%	-5.05% (active)	62.2%	-45.7% (active)	19.1%	50.2%	55.5%
COc1ccc(C(=O)Nc2ccc(-c3ccc4c(c3)NC(=O)/C4=C\c3ccc[nH]3)cc2)cc1	-25.7% (active)	67.5%	50.9%	25.6%	8.7% (active)	0.17% (active)	-76.1% (active)	76.8%	77.5%	28.1%
O=C(c1ccc(Cl)cc1)C1[C@H](c2ccccc2Br)[C@@H](c2ccccc2)NC12C(=O)Nc1ccccc12 (stereo not given in full)	17.6%	3.71% (active)	39.6%	8.15% (active)	-12.6% (active)	27.9%	12.9%	13.5%	33.8%	17.1%
CC(=O)Nc1ccc(-n2cnc3cc(-c4ccc(NS(C)(=O)=O)cc4)ccc32)cc1	58.2%	24%	75.6%	49.4%	92.5%	47.3%	51%	65.3%	64.4%	61.9%
CC1=C(C(=O)OC(C)C)C(c2ccc(O)cc2)NC(=S)N1 (stereo not given)	100%	95.2%	105%	100%	97.3%	111%	96.6%	98.2%	121%	97%
CC(=O)Nc1ccc(-c2cn(-c3cccc(C(=O)Nc4cc(C(F)(F)F)cc(C(F)(F)F)c4)c3)nn2)cn1	-47.5% (active)	-66.1% (active)	-48.3% (active)	-72.5% (active)	-69.4% (active)	-7.7% (active)	-89.1% (active)	-83.7% (active)	-4.2% (active)	4.5% (active)
COc1cc(/C=C/C(=O)c2cc(OC)c(OC)c(OC)c2)ccc1Oc1nc(Nc2ccc(F)cc2)nc(N(C)C)n1	-35.8% (active)	2.36% (active)	-40.3% (active)	-60% (active)	-74.9% (active)	27.7%	-55.2% (active)	-80.6% (active)	-30.5% (active)	-27.5% (active)
O=C(c1ccc(Cl)cc1)C1[C@H](c2ccc(Br)cc2)[C@@H](c2ccccc2)NC12C(=O)Nc1ccc(Cl)cc12 (stereo not given in full)	-27.9% (active)	-31.2% (active)	-97.7% (active)	-95.3% (active)	-88.8% (active)	-7.66% (active)	-84% (active)	-58.5% (active)	-49.4% (active)	6.42% (active)
Cc1nc(Nc2nc(C)c3ccc(OCCN4CCOCC4)cc3n2)[nH]c(=O)c1C	14.9%	14.1%	-69.8% (active)	-67.1% (active)	-78% (active)	9.74% (active)	-29.3% (active)	-61.7% (active)	-14.9% (active)	18%
O=C(N/N=C/c1ccc(B(O)O)o1)c1[nH]c2ccc(Br)cc2c1-c1ccccc1	40.9%	7.21% (active)	61.1%	28.1%	1.27% (active)	51.1%	-8.66% (active)	-33.4% (active)	63.4%	20.1%
COC[C@@H](CC(C)C)N=C1NC(=O)/C(=C/c2ccc3ncsc3c2)N1	15.7%	11.8%	8.01% (active)	9.26% (active)	-36.9% (active)	16%	23.2%	-20.5% (active)	16.2%	42.3%
Cc1ccc(NCC(=O)Nn2c(COc3ccccc3)nc3ccccc3c2=O)cc1	85.9%	88.2%	80.8%	62%	51.3%	49.8%	58%	51.4%	83.6%	93.3%
CCN1CCN(Cc2ccc(NC(=O)c3cccc(-n4cc(-c5ccc(NC(C)=O)nc5)nn4)c3)cc2C(F)(F)F)CC1	104%	-28.4% (active)	53.1%	75.8%	102%	123%	93.1%	73.1%	87%	78.3%
CN(C(=O)c1ccc(C(F)(F)F)cc1C(F)(F)F)c1sc2c(c1C#N)CCC(=O)C2	103%	6.49% (active)	99%	71.1%	7.86% (active)	85%	65.1%	-37.6% (active)	99%	73.9%
CCCCCCCCCCCCCCCCCCCC(=O)NCCc1c[nH]c2ccc(OC(=O)CCCC(=O)OCCOOCCOOCCOOCCOOCCOOCCOOCCOOCCOOCCOOCCOOCCOOCCOC)cc12	39.8%	2.22% (active)	102%	44.5%	91.3%	16.7%	13.3%	-32.9% (active)	92.5%	56.4%
